Assay outcomes from PubChem BioAssay.
Hits are enriched below; roughly 32% of the tested compounds scored in any of these assays.
CYP2C9 inhib = human CYP2C9 inhibition | P11712 | CYP2C9 Supersomes, luciferin-H conversion, luminescence | inhibition, % at 5 µM | actives 20% (n = 96,000);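 active means blocking of liver enzyme CYP2C9 beyond about 50% at 5 µM, limit read from the data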
Target sequence (P11712 whole entry, looked up): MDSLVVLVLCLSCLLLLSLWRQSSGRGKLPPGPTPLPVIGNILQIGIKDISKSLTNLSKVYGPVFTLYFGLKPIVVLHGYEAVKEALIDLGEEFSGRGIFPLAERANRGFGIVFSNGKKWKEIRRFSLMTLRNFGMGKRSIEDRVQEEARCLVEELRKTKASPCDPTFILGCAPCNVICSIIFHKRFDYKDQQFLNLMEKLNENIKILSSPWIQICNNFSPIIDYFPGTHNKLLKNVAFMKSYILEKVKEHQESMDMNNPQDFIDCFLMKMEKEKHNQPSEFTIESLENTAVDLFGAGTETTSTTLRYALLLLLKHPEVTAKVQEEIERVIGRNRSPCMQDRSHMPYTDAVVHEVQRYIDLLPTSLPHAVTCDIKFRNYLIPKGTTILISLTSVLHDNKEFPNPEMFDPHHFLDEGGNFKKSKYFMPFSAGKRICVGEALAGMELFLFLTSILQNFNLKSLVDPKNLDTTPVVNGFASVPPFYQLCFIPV
PostGolgi yeast = growth inhibition of a yeast mutant, post-Golgi transport screen | actives 0.9% (n = 98,000) | post-Golgi transport phenotypic cell assay | AID 739 | inhibition, % at 10 µM;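 further: yeast cells grown in 1536-well plates; yeast grown about 18 h at 30C before absorbance read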
PostGolgi ctrl = inhibits growth of the yeast control strain; efflux-deficient yeast background strain, growth absorbance A615, 16 h; AID 738; actives 5% (n = 98,000); inhibition, % at 10 µM
CYP2C19 inhib = human CYP2C19 inhibition | CYP2C19 Supersomes, luciferin-H EGE luminescence, 30 min | inhibition, % at 5 µM | AID 778 | actives 21% (n = 96,000) | P33261;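 active means CYP2C19 inhibition above a set limit at 5 µM in the primary screen, cut at about 50% in these data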;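 further: plate controls were negative control wells for no effect and 2.5 mM tranylcypromine positive control for full effect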
CYP2C19 activ = increases human CYP2C19 enzyme activity | 96,000 tested, under 10 active | activation factor at 5 µM | AID 1025 | recombinant CYP2C19, luciferin-H EGE luminescence; active compounds read high; 0 = fully inhibited enzyme, 1 = untreated enzyme;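 active means activation factor of at least 2 at 5 µM in the primary screen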;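 further: 0 = wells with 2.5 mM tranylcypromine and 1 = vehicle-only wells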
CYP2C9 activ = increases human cytochrome P450 2C9 activity; recombinant CYP2C9, luciferin-H conversion, luminescence; active compounds read high; factor 1 = untreated enzyme, 0 = blocked; actives 1.4% (n = 96,000); activation factor at 5 µM; AID 1024;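 active means activation factor of 2 or more for CYP2C9 at a 5 µM dose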;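 further: 0 = sulfaphenazole-blocked wells and 1 = vehicle-only wells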
An asterisk follows results filed as active; . = no result given. Unless noted, no stated cut-off is given here; in the data, active means inhibition above about 30%; inactive means the rest.

SMILES	CYP2C9 inhib	PostGolgi yeast	PostGolgi ctrl	CYP2C19 inhib	CYP2C19 activ	CYP2C9 activ
O=C(NCc1ccco1)c1ccc(CN2CCOCC2)cc1	-10	-10	3	-9	1.1	1.1
CCN(CC)S(=O)(=O)c1ccc(OCC(=O)NCc2ccccc2)cc1	67*	0	21	-3	1	0.3
CCN(C(=O)c1cc2cccc(OC)c2oc1=O)c1ccccc1	-20	-9	0	40	0.6	1.2
COc1cc(OC)cc(C(=O)Nc2cccc(N3CCCC3)c2)c1	6	-3	8	-1	1	0.9
CCSc1nn2c(=O)c3ccccc3nc2s1	49	2	-4	28	0.7	0.5
O=C(N/C=N/OCc1cccc(C(F)(F)F)c1)N1OC[C@@H]2COc3ccc4ccccc4c3[C@@H]21	-12	1	7	5	1	1.1
Cn1c(Cc2cccs2)nnc1SC/C=C/c1ccccc1	.	-2	52*	.	.	.
COC(=O)c1[nH]nc2c1C(=O)N(Cc1ccccc1)C2=O	17	-1	15	4	1	0.8
O=C(CN(C(=O)CNS(=O)(=O)c1ccccc1)C1CCCC1)NCc1ccco1	18	.	.	46	0.5	0.8
CC(Oc1ccccc1)C(=O)Nc1ccc(S(=O)(=O)NCC2CCCO2)cc1 (configuration not stated)	45	-3	-10	-12	1.1	0.6
CC(C)(C)NC(=O)CN(C(=O)CS(=O)CC(=O)Nc1ccc(F)cc1)c1ccccc1 (configuration not stated)	71*	-1	12	7	0.9	0.3
O=C(Nn1cnc2ccccc2c1=O)C1CCCCC1	16	-3	19	7	0.9	0.8
CCOC(=O)C1CCN(C(=O)CSc2nnc(-c3ccco3)n2-c2ccccc2)CC1	54*	-9	11	53*	0.5	0.5
CC1CN(S(=O)(=O)Cc2ccccc2)CC(C)O1 (configuration not stated)	-22	2	-2	66*	0.3	1.2
O=C(Nc1c(C(=O)O)oc2ccc(Br)cc12)c1ccccc1	34	2	10	-1	1	0.7
Cc1ccc(C(=O)Nc2nc(=O)n(C(=O)C3CC3)s2)cc1	79*	7	9	-6	1.1	0.2
Cc1cccc(-c2c3c(=O)n(C)c(=O)n(C)c3cn2CCO)c1	-12	-7	-4	-16	1.2	1.1
C/C(=N\O)c1c(C)c2ccccc2n1C	-34	-8	27	10	0.9	1.3
CCC(NC(=O)OC(C)(C)C)C(=O)Oc1ccc2c3c(c(=O)oc2c1)CCC3 (configuration not stated)	-78	7	14	8	0.9	1.8
CCOc1cc(-c2nc(-c3ccc(C)nc3OC)no2)cc(OCC)c1OCC	76*	10	5	97*	0	0.2
CCc1nc(N[C@@H](CC(C)C)C(=O)O)c2oc3ccccc3c2n1	-6	-1	10	20	0.8	1.1
COc1ccc(S(=O)(=O)N(CC(=O)Nc2cccnc2)c2ccccc2OC)cc1	94*	5	21	54*	0.5	0.1
CCCSc1nc2c(cnn2-c2ccc(C)cc2)c(=O)[nH]1	18	2	-2	12	0.9	0.8
C=CCOc1ccc(CNn2nnnc2N)cc1	-12	-2	-2	10	0.9	1.1
CC(C)NC(=O)c1ccc2c(c1)nnn2C	-22	1	45*	-19	1.2	1.2
SMILES	CYP2C9 inhib	PostGolgi yeast	PostGolgi ctrl	CYP2C19 inhib	CYP2C19 activ	CYP2C9 activ
Cc1ccc2c(c1)c(C)c(C)n2CC(O)Cn1nnc2ccccc21 (configuration not stated)	64*	18	22	40	0.6	0.4
Cc1ccc2c(c1)nnn2C1CCN(S(=O)(=O)c2ccc(C(=O)NC3CCCC3)cc2)CC1	50*	-4	4	21	0.8	0.5
COc1ccc2c(c1OC)C(=O)OC2CC(=O)c1ccc2c(c1)OCO2 (configuration not stated)	42	14	0	56*	0.4	0.6
Cc1cc(C)cc(-c2nc(-c3ccncc3)no2)c1	30	-13	8	83*	0.2	0.7
CCCCn1c(NC(=O)CC)c(C#N)c2nc3ccccc3nc21	43	9	8	21	0.8	0.6
COc1ccc(-c2noc(C3CCCN(C(=O)CCc4ccccc4)C3)n2)cc1 (configuration not stated)	70*	-4	28	44	0.6	0.3
O=C(COC(=O)c1ccc(NS(=O)(=O)c2ccc3c(c2)OCCO3)cc1)NC1CC1	62*	7	10	15	0.9	0.4
CN1CCN(S(=O)(=O)c2ccc(=O)[nH]c2)CC1	-2	-2	1	-8	1.1	1
CCOC(=O)COc1ccc(S(=O)(=O)Nc2ccc3c(c2)OCO3)cc1	67*	4	17	86*	0.1	0.3
Cc1ccc(-c2nnc(CSc3nnc(COc4cccc5ccccc45)n3-c3ccccc3)o2)cc1	59*	-1	19	30	0.7	0.4
Cc1ccc(C)c(N(CC(=O)N/N=C/c2ccc(-c3ccc([N+](=O)[O-])cc3)o2)S(=O)(=O)c2ccccc2)c1	61*	7	7	19	0.8	0.4
Cc1cc(O)c(/C=N/Nc2cccc(Cl)c2)c(=O)o1	71*	15	7	58*	0.4	0.3
O=C(OCCNC(=O)c1ccc2ccccc2n1)c1cccnc1	66*	-3	1	90*	0.1	0.3
COc1ccc(/C=N/n2c(N)c(S(=O)(=O)c3cccs3)c3nc4ccccc4nc32)cc1OC	77*	7	22	1	1	0.2
O=S(=O)(/N=C/c1ccccc1O)c1cccs1	-2	-1	-1	-2	1	1
CCN(CC)Cc1c(C(=O)OC(C)C)nnn1-c1nonc1N	26	-5	6	47	0.5	0.7
Cc1ccc(NC(=O)CC2Oc3ccccc3NC2=O)c(C)c1 (configuration not stated)	-18	-2	20	12	0.9	1.2
O=C1CC(=Nc2ccccc2)NN1c1ccccc1	84*	-4	9	36	0.6	0.2
O=C(c1cc2cc([N+](=O)[O-])ccc2oc1=O)N1CCN(c2ncccn2)CC1	-19	-18	5	5	1	1.2
CCC(=O)N1CCN(c2ccc(NC(=O)c3ccco3)cc2)CC1	-16	-7	0	-2	1	1.2
Cc1csc(SCC(=O)c2cc(C)n(Cc3cccs3)c2C)n1	50*	-14	12	84*	0.2	0.5
Clc1ccccc1-c1nnc2sc(-c3ccc(Br)o3)nn12	47	6	9	80*	0.2	0.5
CCOC(=O)C1=C(C)NC(=O)NC1/C=C/c1ccccc1 (configuration not stated)	25	-3	5	24	0.8	0.8
